# High-throughput results from PubChem BioAssay.
# Only some compounds are listed: those with a hit (about 7.6% of all), similar ones and a draw of the others.
# Cy5 interf NS3h – Cy5 fluorescence interference, HCV helicase counter-screen; Cy5-dT15 DNA with NS3h; actives lie on both sides; signal over control mean, under 1 quenches; fluorescence interference ratio at 100 µM; AID 720488; 6% of 16,000 active;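 active = compound fluorescence over control fluorescence at most 0.8, a quencher, or at least a set upper limit, an enhancer; inactive = ratio between 0.8 and the set upper limit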
# HCV NS3h FP – hepatitis C NS3 helicase inhibition, primary screen; NS3h Cy5-dT15 DNA binding, fluorescence polarization; inhibition, % at 100 µM; 1.6% of 16,000 active; AID 687043;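 active = inhibition above the average over every tested compound plus 3 SD, cut at about 40% in these data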
# Numbers without * were called inactive.
SMILES,Cy5 interf NS3h,HCV NS3h FP
COc1cccc(NC(=O)/C(=C/c2ccc(C)o2)NC(=O)c2ccccc2)c1,0.71*,15
COc1ccc(C2C(C(=O)OC(C)C)=C(C)N=c3s/c(=C\c4cc(OC)ccc4OC)c(=O)n32)cc1 (configuration not stated),1.1,-2
CCOc1cc(C(=O)Nc2ccc(OCc3ccccc3)cc2)cc(OCC)c1OCC,0.98,9
Cc1cc(C)n2nc(-c3cccc(F)c3)cc2n1,0.93,7
CN(C)/C(=N\OC(=O)c1ccc([N+](=O)[O-])cc1)c1nonc1N,0.67*,19
O=C(Nc1cccc(C(F)(F)F)c1)Nc1ccc(Cl)c(Cl)c1,1.1,3
CC(=O)Nc1ccc(NC(=O)c2ccc(C)cc2)cc1,1,4
NC1=NC(=O)/C(=C\c2ccc(-c3ccc([N+](=O)[O-])cc3)o2)S1,1.2*,-2
CCCOc1c(Br)cc(C2C3=C(CC(C)(C)CC3=O)OC3=C2C(=O)CC(C)(C)C3)cc1OC,0.97,17
CC12c3ccccc3C(c3ccccc31)C1C(=O)NNC(=O)C12 (configuration not stated),0.66*,11
O=C(Nc1cccc(Cl)c1)c1ccccc1Br,0.8*,-2
CS(=O)(=O)N(CC(=O)N1CCOCC1)c1ccc(Cl)cc1,1,1
COc1ccc(Oc2ccc(N)cc2)cc1,0.92,-12
Cc1ccc(CNC(=O)C(=O)NC(C)C)cc1,1.1,12
N/C(=N/OC(=O)c1cccc(Br)c1)c1ccc(Cl)cc1,1,5
COc1ccc(NC2=CC(c3cccc([N+](=O)[O-])c3)N(c3ccc(OC)cc3)C2=O)cc1 (configuration not stated),0.98,7
O=[N+]([O-])c1ccc2c(c1)S(=O)(=O)N=C2Nc1cccc(Cl)c1,0.73*,-10
CCOc1cc(C(=O)Nc2ccc(O)c(-c3nc4ccccc4s3)c2)cc(OCC)c1OCC,1,-8
Cc1ccc(C(=O)O/N=C(/N)c2ccccn2)cc1[N+](=O)[O-],1,7
Cc1cc(Br)cc(C)c1NC(=O)c1c(F)cccc1F,0.98,5
O=C(Nc1cccc(Oc2ccc3c(c2)C(=O)N(c2ccccc2)C3=O)c1)c1cccc([N+](=O)[O-])c1,1,7
O=C(Nc1c(C(=O)N2CCC(Cc3ccccc3)CC2)cnn1-c1ccccc1)c1cccc(F)c1,1,6
COc1ccc(C2OCC3(CO2)SC2=NCN(C)CN2C3=O)cc1OC (configuration not stated),1.1,-1
O=C(c1cccc(C#Cc2ccccc2)c1)N1CCN(C/C=C/c2ccccc2)CC1,0.97,17
O=C(O)c1ccccc1NC1=C(Cl)C(=O)N(c2cccc(Cl)c2)C1=O,1.1,8
SMILES,Cy5 interf NS3h,HCV NS3h FP
COc1ccc(C(N)=O)cc1NC(=O)COc1ccc(F)cc1,0.94,7
COc1ccc(C2C(=C(O)c3ccc(F)cc3)C(=O)C(=O)N2c2ccccn2)cc1OC (configuration not stated),0.97,-4
O=C(O)c1ccccc1NC1=C(Cl)C(=O)N(c2ccccc2Cl)C1=O,1,3
CN(C)c1ccc(NC(=O)c2ccccc2F)cc1,0.99,8
COc1cc(NC(=O)C(F)(F)F)c(Cl)cc1NC(=O)c1ccccc1,0.93,43*
COc1ccc(/C=C(\C#N)c2nn(-c3ccccc3)c(N)c2C#N)cc1[N+](=O)[O-],0.79*,-30
O=C(Nc1cccc(I)c1)c1cc2ccccc2oc1=O,0.96,8
COc1cc(OC)cc(C(=O)O/N=C(/c2ccncc2)c2ccc([N+](=O)[O-])cc2)c1,0.61*,12
O=C(Oc1cccc2ccccc12)c1ccco1,0.57*,3
O=C(NC(=S)Nc1ccc(Cl)c(-c2nc3ccccc3o2)c1)c1ccco1,1.2*,11
COc1ccc(NC(=O)c2cccc(Cl)c2)cc1Cl,0.7*,22
O=C(NCc1ccco1)c1cc2nc(-c3ccccc3)cc(C(F)(F)F)n2n1,1.1,1
CCOc1ccc(/C=C2\C(=O)NC(=S)N(c3ccc(C)cc3)C2=O)cc1Cl,0.9,6
COc1ccc(OC)c(NC(=O)COc2ccc(Br)cc2C)c1,1,-4
O=S(=O)(c1cc(Cl)cc(Cl)c1O)c1cc(Cl)cc(Cl)c1O,0.5*,25
Cc1ccc(S(=O)(=O)N=C(CSC(N)=O)Nc2ccccc2)cc1,0.98,3
CCOc1ccccc1NC(=O)c1ccc([N+](=O)[O-])cc1,1,-7
NC(=O)CN1C(=O)/C(=C2\SC(=S)N(Cc3ccccc3)C2=O)c2ccccc21,0.8*,7
COC(=O)CNC(=O)c1cccc([N+](=O)[O-])c1,1.1,2
CCOc1ccc(C(=O)Nc2cccc([N+](=O)[O-])c2)cc1Cl,0.57*,2
O=C(Nc1nccs1)c1cccc(N2C(=O)c3ccccc3C2=O)c1,1.2*,-41
O=C(O)c1cccc2c(Br)ccc(C(=O)O)c12,0.68*,3
Cc1cc(C)c(OCC(=O)Nc2ccc(Br)cc2)c(C)c1,1.1,12
CCOC(=O)/C(=C(/C)NCc1ccccc1)c1c(O)cc(Br)c(O)c1Br,1,0
Cc1ccc(S(=O)(=O)N(Cc2ccccc2)c2ccccc2C(=O)NCCc2ccccc2)cc1,1,14
SMILES,Cy5 interf NS3h,HCV NS3h FP
CN(C)c1cccc(C(=O)NC2CCCCCC2)c1,1.1,8
C1CCc2sc3c(c2CC1)c1nnnn1c1nnnn31,1,2
Nc1nonc1C(=O)NCCNC(=O)CCc1ccccc1,1,6
CS(=O)(=O)N1CCN(Cc2ccccc2Cl)CC1,0.61*,1
O=C(NC1CCS(=O)(=O)C1)/C(=C\c1ccc(Br)cc1)NC(=O)c1ccccc1 (configuration not stated),1.3*,8
Cc1ccc(N(Cc2ccc(C(=O)NC(C)(C)C)cc2)S(C)(=O)=O)cc1C,0.94,10
COc1cccc(C2NC(=O)NC(C)=C2C(=O)Nc2ccc(C)c(Cl)c2)c1OC (configuration not stated),0.97,-1
COC(=O)C1=C(N)Oc2n[nH]c(C)c2C1c1ccc(Br)cc1 (configuration not stated),0.99,9
Cc1ccc(NC(=O)CN(c2cc(Cl)cc(Cl)c2)S(C)(=O)=O)cc1,0.99,7
CC(C1CC1)N(Cc1ccccc1)C(=O)Nc1cccc([N+](=O)[O-])c1 (configuration not stated),0.61*,7
CCOc1cc(/C=C2\C(=O)NC(=O)N(c3ccc(C)cc3)C2=O)ccc1O,0.97,9
CCc1ccc(NC(=O)C(=O)NCC2CCCO2)cc1 (configuration not stated),0.75*,18
Cc1cc([N+](=O)[O-])ccc1-c1cc2ccccc2oc1=O,0.69*,18
COc1ccc(Br)cc1C(=O)NCCNc1ccc(Cl)cc1[N+](=O)[O-],0.95,12
COc1ccc(C(=O)/C=C/Nc2ccc(Br)c(C)c2)cc1,1.1,7
